Test results: PubChem BioAssay AID2116 (The Scripps Research Institute Molecular Screening Center, 2009)
Values without a mark were called inactive. The source made the active and inactive calls. No rule for the calls is given here.

Molecular target: Mucolipin-2 (Homo sapiens) (UniProt Q8IZK6)
Experiment: TRPML3 and TRPML2 channel agonists, cell-based, patch clamp, Fura-2 profiling panel (AID 2116)
Settings: HEK293 cells, TRPML2 Fura-2 Imaging; at 10 µM; stronger effect = higher value

Structure (SMILES) | activation
O=S(=O)(Nc1ccccc1N1CCOCC1)c1ccc(Cl)s1 | 7.14%
Cc1ccc(N2CCN(S(=O)(=O)N3CCCCC3)CC2)c(C)c1 | 23.5% (active)
O=S(=O)(NC1CCCCC1N1CCOCC1)c1ccc(Cl)cc1 (stereo not given) | 54.5% (active)
O=S(=O)(Nc1ccccc1N1CCCCC1)c1ccc(Cl)s1 | < 1%
Cc1ccc(S(=O)(=O)Nc2ccccc2-c2ccccc2)cc1 | < 1%
